Source: PubChem
PAFAH1B3 FP inh: PAFAH1B3 (human) inhibition; recombinant PAFAH1B3, FP-rhodamine probe, fluorescence polarization; inhibition, % at 3.39 µM; 0.28% of 340,000 active;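 active = inhibition above the screen-wide average of all tested compounds plus 3 SD, cut at about 25% in these data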
PP1 inh: blocks human PP1-alpha phosphatase, a PP5 counter-screen; purified PP1alpha, OMFP fluorescence; inhibition, % at 6.7 µM; 0.9% of 320,000 active; AID 2235;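 active = inhibition above the mean inhibition of all tested compounds plus 3 SD, computed separately for each screening campaign, cut at about 15% in these data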
PAFAH2 FP inh: inhibitors of human PAFAH2. 0.99% of 340,000 active. Q99487. recombinant PAFAH2, FP-rhodamine activity probe, fluorescence polarization. inhibition, % at 3.39 µM;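 active = inhibition above the mean over all tested compounds plus 3 SD, cut at about 30% in these data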;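 also: inhibitors block probe labeling of enzyme so polarization drops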
PAFAH1B2 inh: inhibitors of human PAFAH1B2; P68402; recombinant PAFAH1B2, FP-rhodamine activity probe, fluorescence polarization; inhibition, % at 3.39 µM; 1.2% of 340,000 active;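 active = inhibition above the mean of all tested compounds plus 3 SD, cut at about 24% in these data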
PP5 primary: inhibitors of human protein phosphatase 5 (PP5); P53041; purified PP5c, OMFP substrate fluorescence; inhibition, % at 6.7 µM; 0.18% of 320,000 active;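 active = inhibition above the campaign's mean inhibition across all tested compounds plus 3 SD, cut at about 9.5% in these data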
pPAFAH FP inh: inhibitors of human plasma PAF acetylhydrolase (pPAFAH); 1.5% of 330,000 active; AID 463082; Q13093; inhibition, % at 3.39 µM; recombinant pPAFAH, FP-rhodamine probe fluorescence polarization;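 active = inhibition above the mean inhibition across the screen plus 3 SD, cut at about 25% in these data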;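 also: inhibitors block binding of the rhodamine activity-based probe so polarization drops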
Target sequence (Q13093 whole entry, looked up): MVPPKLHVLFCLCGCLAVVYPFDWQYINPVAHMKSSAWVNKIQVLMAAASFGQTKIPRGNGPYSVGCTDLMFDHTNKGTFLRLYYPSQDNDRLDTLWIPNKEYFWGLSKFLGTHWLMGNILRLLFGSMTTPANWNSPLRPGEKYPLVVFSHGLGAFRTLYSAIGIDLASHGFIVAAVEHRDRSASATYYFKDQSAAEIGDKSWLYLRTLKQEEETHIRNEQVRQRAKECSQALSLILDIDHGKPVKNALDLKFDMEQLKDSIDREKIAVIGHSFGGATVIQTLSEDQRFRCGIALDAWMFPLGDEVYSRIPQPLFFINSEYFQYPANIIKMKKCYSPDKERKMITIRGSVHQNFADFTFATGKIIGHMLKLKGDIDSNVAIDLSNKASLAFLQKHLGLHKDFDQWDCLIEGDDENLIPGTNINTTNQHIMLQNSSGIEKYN
Numbers stand for hits; – = inactive; · = not tested or not shown. Compounds with a hit are over-represented: about 3.4% of the library has one in this group of screens.

SMILES	PAFAH1B3 FP inh	PP1 inh	PAFAH2 FP inh	PAFAH1B2 inh	PP5 primary	pPAFAH FP inh
Cc1cc(C(=O)N/N=C/c2cccc([N+](=O)[O-])c2O)n[nH]1	–	–	–	–	–	–
CCOc1ccccc1C(=O)NC(C(=O)OCC(=O)Nc1nnc(-c2ccccc2)o1)C(C)C (stereo not drawn)	–	16	–	–	–	–
O=c1c(-c2ccc(Br)cc2)coc2c(CN3CCCCC3)c(O)ccc12	–	·	–	–	·	·
CCOc1ccc(CCNC(=O)c2ccc3c(=O)[nH]c4c(C(=O)NC(C)C)sc(=S)n4c3c2)cc1	–	–	–	–	–	29
CCC(C)(C)C1CCC2(CC1)NC(=O)N(CC(=O)NCCOc1ccccc1)C2=O (stereo not drawn)	–	–	–	28	–	–
CCOc1ccc(S(=O)(=O)NCCC(=O)OCC(=O)NC(=O)c2cccn2C)cc1	–	·	–	–	·	25
CN(C)S(=O)(=O)c1cc(NC(=O)COC(=O)CCc2ccccc2)ccc1Cl	–	–	–	–	–	–
COc1ccc(CNC(=O)c2c(C)cc(=O)oc2C)cc1	–	–	–	–	–	–
c1ccc(OCCOCCN2CCOCC2)cc1	–	–	–	–	–	–
O=C(COC(=O)c1nc(Cl)ccc1Cl)Nc1ncc(Cl)cc1Cl	51	–	52	61	–	–
CCOc1ccc(NS(=O)(=O)c2ccc(NC(C)=O)c(OC)c2)cc1	–	–	–	–	–	25
Cc1cccc(CS(=O)(=O)Cc2ccc(C(=O)NCCCN3CCOCC3)o2)c1	–	–	–	–	–	–
CC(/C=C1\SC(=S)N(NS(=O)(=O)c2ccccc2)C1=O)=C\c1ccccc1	–	–	–	39	–	–
CCN1CCN(S(=O)(=O)c2ccc(Cl)c(C(=O)NC3CC3)c2)CC1	–	–	–	24.2	–	–
Cc1cccc(N=C2NC(=O)/C(=C/c3cccn3C)S2)c1C	–	–	–	–	–	32
O=C(O)CCCN1C(=O)/C(=C\c2ccc(-c3nc4ccccc4s3)o2)SC1=S	–	–	40.5	–	–	30.5
O=C(COC(=O)c1cnccn1)Nc1ccc(Cl)cn1	–	–	–	–	–	–
O=C(Nc1ccc(-n2nncc2-c2ccco2)cc1)c1cc2ccccc2oc1=O	–	29	–	–	–	–
Cc1ccc(S(=O)(=O)Nc2ccc(NC(=O)c3ccc(F)cc3)cc2)cc1	–	–	–	–	–	30
C=CCC(CC=C)(NC(=O)c1ccccc1C)c1ccccc1	–	–	–	25	–	–
CCN(C(=O)COC(=O)c1ccc(OC)c(S(=O)(=O)N(C)Cc2ccccc2)c1)C1CCS(=O)(=O)C1 (stereo not drawn)	–	–	–	–	–	–
CSc1n[nH]c2nc3c(c(=O)n12)C1(CCCCC1)Cc1ccccc1-3	–	–	44	91	–	–
Cc1ccc(C(=O)Oc2ccc(Cl)c3cccnc23)cc1[N+](=O)[O-]	–	–	–	–	–	–
O=C(CCC(=O)c1ccc(Oc2ccccc2)cc1)Nc1cccc(Cl)c1	–	–	–	–	–	–
Cc1cc(C)n(-c2ncc3c(n2)N(C)CCOC3=O)n1	–	–	–	–	–	–
SMILES	PAFAH1B3 FP inh	PP1 inh	PAFAH2 FP inh	PAFAH1B2 inh	PP5 primary	pPAFAH FP inh
CCc1sc(C(=O)Nc2ccc3c(c2)OCO3)cc1C	–	·	–	–	·	25
Cc1ccc(C(=O)NNC(=O)C2CCN(S(=O)(=O)c3ccc(Cl)cc3)CC2)cc1	–	–	–	26	–	–
COc1cc(NC(=O)c2ccc(Cl)cc2)c(OC)cc1Cl	–	–	–	–	–	–
CC1(C)CC2CC(C)(CN2C(=O)CN2C(=O)c3ccccc3C2=O)C1 (stereo not drawn)	–	–	–	24.2	–	–
COc1ccc(CCN2C(=O)CSC2c2ccc(F)cc2)cc1 (stereo not drawn)	–	–	–	26	–	–
O=C(CN1CCN(c2ccc(O)cc2)CC1)Nc1ccc(SC(F)F)cc1	–	–	–	–	–	33
O=C(COC(=O)c1cc(=O)[nH]c2ccccc12)NC1CCCCC1	–	·	–	–	·	–
CC(C)(C)OC(=O)[C@H](Cc1ccccc1)NC(=O)c1nc[nH]c1C(=O)N[C@@H](Cc1ccccc1)C(=O)OC(C)(C)C	–	–	–	–	–	–
CCOc1ccc(CCNC(=O)c2ccc3c(c2)NC(=O)C2CCCN32)cc1OCC (stereo not drawn)	·	–	·	·	–	–
COc1ccc(C(=O)Nc2cccc(-c3cc4ccccc4oc3=O)c2)cc1[N+](=O)[O-]	–	16.5	–	–	–	–
O=S(=O)(c1ccc(Cl)cc1)N1CCN(C(=S)Nc2ccccc2F)CC1	–	–	–	25	–	–
COc1ccc(CC(=O)Nc2ccc(-c3nc4cc(C)ccc4o3)c(O)c2)cc1OC	–	16	–	–	–	–
CCn1cc(C(=O)O)c(=O)c2cc(F)c(N3CCN(C(=S)NC(=O)c4c(OC)cccc4OC)CC3)cc21	–	–	–	–	–	–
CCN(CC)c1ccc(C(=O)n2cnc3ccccc32)cc1	–	–	–	–	–	29.6
Cc1ccc2nsnc2c1NC(=O)Cc1ccc(Cl)cc1	–	–	–	–	–	–
O=C(COC(=O)c1cc(Cl)ccc1O)Nc1cc(C(F)(F)F)ccc1N1CCOCC1	–	·	–	–	·	–
Cc1c(CCC(=O)O)c(=O)oc2cc(OCc3ccccc3Br)ccc12	–	–	–	–	–	33
CC1CCCCC1NC(=O)COC(=O)c1c2c(nc3ccccc13)/C(=C/c1ccco1)CC2 (stereo not drawn)	–	–	–	–	–	31
COc1ccc(S(=O)(=O)N2CCCC2)cc1C(=O)N1CCCCC1	–	–	–	–	–	–
N#CCSc1n[nH]c2nc3c(c(=O)n12)C1(CCCCC1)Cc1ccccc1-3	–	–	38	91	–	–
Cc1ccc(SCCC(=O)NCC2CCCO2)cc1 (stereo not drawn)	–	–	–	–	–	–
O=C1NC(=S)SC1=C1CCCC1	–	–	–	–	–	33.8
CC1CCN(S(=O)(=O)c2ccc(N/N=C(/C#N)C(N)=O)cc2)CC1	–	–	–	39.6	–	–
Cc1ccc(NC(=O)c2cc(S(=O)(=O)NCCC3=CCCCC3)ccc2F)cc1F	–	–	–	–	–	–
Cc1cc(-c2nnc(CCC(=O)NC(C)(C)C34CC5CC(CC(C5)C3)C4)o2)no1	–	–	–	–	–	–
SMILES	PAFAH1B3 FP inh	PP1 inh	PAFAH2 FP inh	PAFAH1B2 inh	PP5 primary	pPAFAH FP inh
O=C(COC(=O)CCC1CCCC1)Nc1ccc(F)cc1	–	–	–	–	–	32
C/C(CC(=O)Nc1ccc(Cl)c(Cl)c1)=N\NC(N)=S	–	–	–	–	–	–
Cc1cc(O)c(CN(C)C)c2c1C(=O)/C(=C/c1ccco1)O2	–	–	–	–	–	–
O=C(CSc1nnc(-c2ccccc2)n1-c1ccccc1)c1ccc[nH]1	–	–	–	–	–	–
O=[N+]([O-])c1ccc(OS(=O)(=O)Cc2ccccc2)cc1	–	–	–	–	–	–
CCOC(=O)c1ccccc1NC(=O)COC(=O)CCNS(=O)(=O)c1ccc(C)c(C)c1	–	–	–	–	–	–
